From PubChem BioAssay
Values joined by “and” are separate entries in the source; they are usually repeats but may differ in a detail not shown here. Equal values may be shown once. Active and inactive are the calls of the source.

What was measured:
[1] = E. coli DRC41 culture turbidity changes, primary screen, E. coli filamentation inducer project, strain DRC41, OD650, 48 h (AID 1152);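 further: E. coli MC1000 strain DRC41 lacking acrAB efflux pump and sulA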; conditions: E. coli DRC41 (acrAB sulA), higher = more signal, called active from +8 up or from −8 down
[2] = small-molecule binders of probe aLefty1, primary screen, biochemical, small-molecule microarray, 635/667 nm fluorescence (AID 1153); conditions: higher = more signal;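 further: score merges spot fluorescence with signal-to-noise ratio from the scanned slide images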
[3] = PSAC antagonists in infected red cells, primary screen, cell-based, P. falciparum Indochina, OD700, 1 h (AID 1154); conditions: P. falciparum Indochina infected RBC osmotic lysis, higher = more signal, called active from +8 up or from −8 down
[4] = PSAC antagonists in infected red cells, primary screen, cell-based, P. falciparum Indochina, OD700, 2 h (AID 1155);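 further: lysis reports solute entry through the parasite surface anion channel PSAC; channel blockers reduce lysis of infected cells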; conditions: P. falciparum Indochina infected erythrocytes, osmotic lysis OD700; higher = more signal, called active from +8 up or from −8 down
[5] = osmotic lysis modulators in infected erythrocytes, primary screen, PSAC antagonist project, cell-based, P. falciparum Indochina, OD700, 3 h (AID 1156); conditions: higher = more signal, called active from +8 up or from −8 down
[6] = PSAC antagonists in infected red cells, primary screen, cell-based, P. falciparum Indochina, OD700, 18 h (AID 1157); conditions: P. falciparum Indochina infected erythrocytes, osmotic lysis OD700, 18 h; higher = more signal, called active from +8 up or from −8 down
[7] = modulators of S6 phosphorylation in cells, primary screen, cell-based, A549, cytoblot, luminescence, serum-stimulated (AID 1158); conditions: A549 phospho-S6 cytoblot, 5 h, higher = more signal;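 further: serum-stimulated A549 lung adenocarcinoma cells; signal is phosphorylated S6 detected by cytoblot immunostaining with HRP secondary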
[8] = molecular target: NADPH oxidase 2 (Homo sapiens) (UniProt P04839); test: NOX2-dependent H2O2 signal modulators, primary screen, NOX inhibitor project, cell-based, HEK293-NOX2, PMA-stimulated, Amplex Red fluorescence (AID 1159); conditions: 45 min, higher = more signal, called active from +8 up or from −8 down; further: test concentration not given here
NADPH oxidase 2 (Homo sapiens), sequence (P04839 whole entry, looked up): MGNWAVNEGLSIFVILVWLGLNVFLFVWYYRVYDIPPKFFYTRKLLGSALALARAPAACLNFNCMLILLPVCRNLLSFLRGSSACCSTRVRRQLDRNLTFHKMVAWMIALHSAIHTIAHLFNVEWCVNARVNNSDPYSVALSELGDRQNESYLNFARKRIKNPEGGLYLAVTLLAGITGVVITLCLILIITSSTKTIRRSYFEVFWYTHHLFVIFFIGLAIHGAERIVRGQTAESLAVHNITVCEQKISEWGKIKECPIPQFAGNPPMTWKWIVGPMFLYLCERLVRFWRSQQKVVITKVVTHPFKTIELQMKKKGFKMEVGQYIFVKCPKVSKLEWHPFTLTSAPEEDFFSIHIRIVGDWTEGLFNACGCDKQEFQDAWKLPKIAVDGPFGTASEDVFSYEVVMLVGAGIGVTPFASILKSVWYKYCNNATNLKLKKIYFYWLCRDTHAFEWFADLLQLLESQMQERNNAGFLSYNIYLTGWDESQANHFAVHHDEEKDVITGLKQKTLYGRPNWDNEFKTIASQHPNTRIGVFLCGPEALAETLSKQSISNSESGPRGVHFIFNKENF

[9] = molecular target: NADPH oxidase 4 (Homo sapiens) (UniProt Q9NPH5); test: NOX4-dependent H2O2 signal modulators, primary screen, NOX inhibitor project, cell-based, HEK293-NOX4, tetracycline-induced, Amplex Red fluorescence (AID 1160); conditions: 45 min, higher = more signal, called active from +8 up or from −8 down
NADPH oxidase 4 (Homo sapiens), sequence (Q9NPH5 whole entry, looked up): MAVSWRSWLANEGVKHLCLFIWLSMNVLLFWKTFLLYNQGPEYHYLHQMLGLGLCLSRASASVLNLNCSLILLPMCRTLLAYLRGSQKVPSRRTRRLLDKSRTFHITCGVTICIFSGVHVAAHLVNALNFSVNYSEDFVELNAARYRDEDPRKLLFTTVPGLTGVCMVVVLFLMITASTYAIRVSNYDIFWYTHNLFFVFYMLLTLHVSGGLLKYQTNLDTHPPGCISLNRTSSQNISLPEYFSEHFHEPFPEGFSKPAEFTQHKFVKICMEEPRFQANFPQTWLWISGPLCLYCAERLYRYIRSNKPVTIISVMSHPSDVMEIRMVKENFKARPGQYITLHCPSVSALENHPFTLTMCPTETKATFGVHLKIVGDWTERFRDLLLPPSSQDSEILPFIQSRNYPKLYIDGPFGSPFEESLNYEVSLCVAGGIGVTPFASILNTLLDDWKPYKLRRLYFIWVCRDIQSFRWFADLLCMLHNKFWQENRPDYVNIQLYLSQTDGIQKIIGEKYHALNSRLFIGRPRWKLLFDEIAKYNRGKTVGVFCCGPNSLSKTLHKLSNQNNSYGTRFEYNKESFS

[10] = molecular target: NADPH oxidase 5 (Homo sapiens) (UniProt Q96PH1); test: NOX5-dependent H2O2 signal modulators, primary screen, NOX inhibitor project, cell-based, HEK293-NOX5, Amplex Red fluorescence (AID 1161); conditions: HEK293-NOX5, ionomycin, 45 min, higher = more signal
NADPH oxidase 5 (Homo sapiens), sequence (Q96PH1 whole entry, looked up): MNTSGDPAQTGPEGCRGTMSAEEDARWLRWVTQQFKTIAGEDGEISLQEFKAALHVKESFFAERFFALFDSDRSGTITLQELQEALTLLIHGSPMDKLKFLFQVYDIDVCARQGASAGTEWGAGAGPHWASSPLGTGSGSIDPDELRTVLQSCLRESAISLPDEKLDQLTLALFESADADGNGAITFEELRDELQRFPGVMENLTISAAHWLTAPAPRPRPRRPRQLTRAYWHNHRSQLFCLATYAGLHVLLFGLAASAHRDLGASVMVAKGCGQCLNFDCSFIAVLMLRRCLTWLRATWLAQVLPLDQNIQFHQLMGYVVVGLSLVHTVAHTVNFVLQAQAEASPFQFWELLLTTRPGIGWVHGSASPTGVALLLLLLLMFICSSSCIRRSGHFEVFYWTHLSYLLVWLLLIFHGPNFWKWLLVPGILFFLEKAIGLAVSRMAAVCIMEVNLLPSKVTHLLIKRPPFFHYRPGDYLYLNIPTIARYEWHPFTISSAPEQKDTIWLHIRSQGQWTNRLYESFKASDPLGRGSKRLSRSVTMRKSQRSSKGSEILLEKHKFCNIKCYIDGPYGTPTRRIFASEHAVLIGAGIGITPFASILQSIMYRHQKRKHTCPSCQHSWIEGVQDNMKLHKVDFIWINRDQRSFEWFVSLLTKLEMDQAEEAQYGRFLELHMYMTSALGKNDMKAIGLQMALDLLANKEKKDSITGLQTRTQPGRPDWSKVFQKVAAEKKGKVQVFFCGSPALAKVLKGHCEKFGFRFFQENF

[11] = A549 cell viability effects, profiling panel, calcein-AM fluorescence, 48 h, basal (AID 1162); conditions: higher = more signal; further: test concentration not given here
[12] = adipocyte viability effects, profiling panel, cell-based, 3T3-L1 adipocytes, calcein-AM fluorescence, 48 h, basal (AID 1163); conditions: 3T3-L1 adipocytes viability, higher = more signal; further: test concentration not given here
[13] = HepG2 cell viability effects, profiling panel, calcein-AM fluorescence, 48 h, basal (AID 1164); conditions: higher = more signal; further: test concentration not given here
[14] = MM1S cell viability effects, profiling panel, calcein-AM fluorescence, 48 h, basal (AID 1165); conditions: higher = more signal;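 further: viability of MM1S multiple myeloma cells under basal unstimulated conditions; test concentration not given here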
[15] = basal RPMI8226 viability, no added stimulus, profiling panel, cell-based, calcein-AM fluorescence, 48 h, PK04 Diversity Set (AID 1166); conditions: RPMI8226 myeloma viability, higher = more signal;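 further: cells grown under basal conditions without added stimulus; test concentration not given here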
[16] = basal HepG2 mitochondrial membrane potential changes, profiling panel, cell-based, JC-1 fluorescence, 24 h, 100 nL compound (AID 1167); conditions: higher = more signal; further: test concentration not given here
[17] = basal 3T3-L1 adipocyte mitochondrial potential changes, profiling panel, cell-based, JC-1 fluorescence, 3T3-L1 adipocytes, 24 h, 100 nL compound (AID 1168); conditions: JC-1 mitochondrial fluorescence, higher = more signal, called active from +8 up or from −8 down; further: test concentration not given here
[18] = basal RPMI8226 mitochondrial membrane potential changes, profiling panel, cell-based, JC-1 fluorescence, 24 h, 100 nL compound (AID 1169); conditions: RPMI8226 myeloma, JC-1 mitochondrial potential fluorescence, higher = more signal; further: test concentration not given here
[19] = basal MM1S mitochondrial membrane potential changes, profiling panel, cell-based, JC-1 fluorescence, 24 h, 100 nL compound (AID 1170); conditions: higher = more signal; further: test concentration not given here
[20] = A549 lung cancer cell viability effects, profiling panel, resazurin fluorescence, 24 h, PK04 Diversity Set (AID 1171); conditions: higher = more signal, called active from +8 up or from −8 down; further: test concentration not given here

Row | Compound | z-score [1] | composite z-score [2] | z-score [3] | z-score [4] | z-score [5] | z-score [6] | z-score [7] | z-score [8] | z-score [9] | z-score [10] | z-score [11] | z-score [12] | z-score [13] | z-score [14] | z-score [15] | z-score [16] | z-score [17] | z-score [18] | z-score [19] | z-score [20]
1 | COC(=O)C1=C(C)N(Cc2ccccc2)[C@]23O[C@](C(=O)OC)(C(=O)N2[C@@H]1c1ccccc1)[C@@H](c1ccccc1)[C@@H]3C(=O)c1ccccc1 | -1.1 (inactive) and 0.116 (inactive) | -0.145 and -0.193 | 1.17 (inactive) and 0.647 (inactive) | -0.645 (inactive) and 0.238 (inactive) | 0.372 (inactive) and 0.467 (inactive) | -1.38 (inactive) and 0.0752 (inactive) | 1.39 and 0.0227 | 2.38 (inactive) and 0.648 (inactive) | 0.856 (inactive) and 0.876 (inactive) | 2.66 and 1.46 | 0.668 and 0.418 | 1.64 and 0.204 | 0.344 and 0.832 | 0.54 and 0.391 | -0.0139 and 0.294 | 2.68 and 2.31 | 1.13 (inactive) and 0.417 (inactive) | 0.535 and -0.253 | -0.00272 and 0.667 | 0.266 (inactive) and 1.05 (inactive)
2 | C=C[C@@H](OC)[C@H](O)c1ccc(OC)c(O)c1 | 0.232 (inactive) and 1.81 (inactive) | 0.235 and -0.328 | 0.61 (inactive) and -0.257 (inactive) | 0.436 (inactive) and -1.63 (inactive) | -0.28 (inactive) and -1.54 (inactive) | 0.328 (inactive) and -2.34 (inactive) | 0.138 and 0.185 | -2.35 (inactive) and -2.11 (inactive) | -0.998 (inactive) and -1.12 (inactive) | -1.51 and -0.778 | -0.72 and 0.387 | 1.21 and 1.57 | -1.02 and 0.209 | -1.16 and 0.905 | -1.3 and 0.14 | -0.782 and 0.179 | -1.44 (inactive) and 0.912 (inactive) | -0.205 and -0.346 | -0.297 and 1 | -0.693 (inactive) and 0.835 (inactive)
3 | CC(CO)N1C(=O)[C@@H]2C3C(=O)OCCC=C[C@H]3OC23C=CCN(c2ccc4ccccc4c2)C(=O)[C@@H]13 (stereo not given in full) | -0.562 (inactive) and -0.929 (inactive) | -0.0015 and -0.673 | 3.31 (inactive) and 4.57 (inactive) | 1.28 (inactive) and 0.577 (inactive) | 1.18 (inactive) and 0.724 (inactive) | 0.652 (inactive) and 0.282 (inactive) | -0.631 and -0.363 | 1.68 (inactive) and 1.25 (inactive) | 0.411 (inactive) and 1.05 (inactive) | 2.69 and 2.08 | -0.288 and -0.0156 | 0.0371 and -0.217 | -0.463 and -0.565 | 0.0923 and 1.01 | -0.526 and -0.237 | -0.0969 and -0.0971 | -0.684 (inactive) and -1.28 (inactive) | -0.904 and 0.195 | 0.238 and 0.275 | -0.124 (inactive) and 0.0409 (inactive)
4 | C=C[C@H](C)[C@@H](O)c1ccc(OCCO)cc1 | -0.454 (inactive) and -0.0821 (inactive) | -0.235 and -0.146 | 0.92 (inactive) and 1.14 (inactive) | 0.613 (inactive) and 0.0956 (inactive) | -0.642 (inactive) and -0.202 (inactive) | 0.232 (inactive) and 0.252 (inactive) | -0.248 and -0.5 | 0.149 (inactive) and -0.758 (inactive) | 0.101 (inactive) and -0.0609 (inactive) | 0.297 and 0.492 | 0.235 and -0.066 | 0.101 and -0.192 | -0.211 and 0.619 | 0.529 and -0.301 | -0.528 and 0.864 | -0.368 and 0.814 | 0.428 (inactive) and 0.45 (inactive) | -0.961 and 0.99 | 0.976 and -0.205 | 0.0233 (inactive) and -0.361 (inactive)
5 | C=C[C@@H](OC)[C@H](O)c1ccc(OCCO)cc1 | -0.368 (inactive) and 2.73 (inactive) | -0.0984 and -0.53 | -0.167 (inactive) and 1.57 (inactive) | 0.139 (inactive) and -0.317 (inactive) | -0.123 (inactive) and -0.29 (inactive) | 0.278 (inactive) and -0.993 (inactive) | -0.424 and 2.8 | -0.394 (inactive) and -0.426 (inactive) | -0.164 (inactive) and -0.249 (inactive) | -0.743 and -1.57 | 0.143 and 0.72 | -0.434 and 0.971 | 0.124 and 0.628 | 0.663 and 0.916 | -0.486 and 0.64 | -0.244 and 0.904 | 0.36 (inactive) and -1.97 (inactive) | -0.982 and -0.69 | 0.88 and -1.28 | -0.133 (inactive) and -0.135 (inactive)
6 | CO[C@H]1COC(=O)CC=C[C@H](C)[C@H](OC)COC(=O)[C@@H](C)COC(=O)CC=C[C@@H]1C | 0.462 (inactive) and 0.63 (inactive) | -0.294 and -0.193 | -0.267 (inactive) and 0.565 (inactive) | -0.162 (inactive) and -0.455 (inactive) | -0.146 (inactive) and 0.4 (inactive) | -0.0153 (inactive) and 0.179 (inactive) | -0.0498 and 0.833 | 0.282 (inactive) and 1.16 (inactive) | 0.201 (inactive) and 0.589 (inactive) | -0.26 and 0.25 | -0.26 and 0.27 | 0.0599 and 0.0256 | 0.0517 and 1.24 | 0.183 and 0.0455 | -0.409 and 0.728 | 0.152 and 1.09 | -0.317 (inactive) and 0.125 (inactive) | -0.429 and 0.0879 | 0.688 and 0.438 | 0.211 (inactive) and -0.379 (inactive)
